Measurements as given in PubChem BioAssay (EPA / NIEHS).
Values joined by “and” are separate entries in the source; they are usually repeats but may differ in a detail not shown here. Equal entries are not always repeated. More than one record can exist for a structure, and the calls need not agree. Active and inactive are the calls of the source. Rule for the calls: active = hit-call score of the fitted dose curve at least 0.9, where 1 is the maximum; inactive = score below 0.9.

Experiment: APR_HepG2_CellCycleArrest_24hr: Apredica 24-hour HepG2 Assay for Cell Cycle Arrest (AID 2282905);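 note: cell cycle arrest scored as ratio of 2N to 4N nuclear DNA content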
Conditions: imaging, actives raise or lower the signal
Protocol: APR_HepG2_24hr is a cell-based, multiplexed-readout assay that uses HepG2, a human liver cell line, with measurements taken at 24 hours after chemical dosing in a 384-well plate.APR_HepG2_CellCycleArrest_24hr is one of 10 assay component(s) measured or calculated from the APR_HepG2_24hr assay. It is designed to make measurements of cell phenotype, a form of morphology reporter, as detected with fluorescence intensity signals by HCS Fluorescent Imaging technology.Data from the assay component APR_HepG2_CellCycleArrest_24hr was analyzed into 1 assay endpoint. This assay endpoint, APR_HepG2_CellCycleArrest_24hr, was analyzed with bidirectional fitting relative to DMSO as the negative control and baseline of activity. Using a type of morphology reporter, measures of all nuclear dna for gain or loss-of-signal activity can be used to understand the signaling at the pathway-level as they relate to the gene . Furthermore, this assay endpoint can be referred to as a primary readout, because this assay has produced multiple assay endpoints where this one serves a signaling function. To generalize the intended target to other relatable targets, this assay endpoint is annotated to the cell cycle intended target family, where the subfamily is arrest.
Cells were treated with dimethyl sulfoxide (DMSO) as a solvent control at a final concentration of 0.5% v/v or with compounds in DMSO with a resulting final DMSO concentration of 0.5% v/v. Compound treatment was done at concentrations of 0.39, 0.78, 1.56, 3.12, 6.24, 12.5, 25, 50, 100, and 200 uM in duplicate on each plate. Cells were treated with compounds for 1, 24, or 72 hr. Carbonyl […] m-chloro-phenylhydrazone (CCCP) and taxol were used as positive controls for mitochondrial function and cytoskeletal stability, respectively; DMSO served as the negative control for this experiment. Cells were fixed by the direct addition of 50 uL formaldehyde in Hank's Balanced Salt Solution (HBSS) to a final concentration of 3.7%. After incubation in the fixation medium for 30 min at room temperature (293-298 K), cells were rinsed twice with HBSS and treated with cell permeabilization buffer (16 uL of 0.5% Triton X-100) for 10 min at room temperature (293-298 K) before labeling. For mitochondrial membrane potential and mitochondrial measurements, pre-fixed cells were incubated with 50 uL of MitoTracker Red CMXRos (Invitrogen) at a concentration of 250 nM for 30 min before fixation. In the remaining cases, post-fixed cells were labeled by incubation with a multiplexed mixture of primary antibodies in HBSS for 60 min at room temperature (293-298 K) to detect immunoreactivity of c-Jun (1:500), phospho-histone H3 (1:100), phospho-histone H2A.x (1:200), p53 (1:400), alpha-tubulin (1:200) and Hoechst 33342 (2 ug/mL). Cells were labeled for multiplexed imaging on two separate plates: a) Hoechst 33342, MitoTracker Red, phospho-histone H3, and alpha-tubulin, and b) Hoechst 33342, phospho-histone H2A.x, and c-Jun. A final rinse with HBSS (50 uL) was performed before analysis. The primary and secondary antibodies for the proteins were phospho-histone H3 (rabbit anti-phospho-histone H3 and FITC-donkey anti-rabbit IgG), phospho-histone H2A.x (mouse anti-phospho-histone H2A.x and FITC-donkey anti-mouse IgG), c-Jun (rabbit anti-phospho-c-Jun and Cy3-donkey anti-rabbit IgG), p53 (sheep anti-p53 and Cy5-donkey anti-sheep IgG), alpha-tubulin (mouse anti-alpha-tubulin and Cy5-donkey anti-mouse IgG). These antibodies are available as the CellCiphr HepG2 assay kit (Millipore).Digital images of each well were captured using a Cellomics ArrayScan VTI (Thermo Scientific Cellomics) (0.8 NA objective, 0.63x optical coupler, and XF-93 filter set) at 20x magnification. The images were acquired using the autofocus feature of the ArrayScan instrument, which entails the following steps. First, the camera focuses on channel 1 (Hoechst 33342), where nuclei are identified. Second, a Z offset of 1 um is used for capturing mitochondria (MitoTracker Red). […]

Row | Structure (SMILES) | AC50 | outcome
1 | O=C(Nc1ccc([N+](=O)[O-])cc1Cl)c1cc(Cl)ccc1O | 0.0918 µM (active) | 
2 | CCCCOC(=O)[C@@H](C)Oc1ccc(Oc2ccc(C(F)(F)F)cn2)cc1 |  | inactive
3 | CCCN(CCC)c1c([N+](=O)[O-])cc(C(F)(F)F)c(N)c1[N+](=O)[O-] |  | inactive
4 | C=CCOC(Cn1ccnc1)c1ccc(Cl)cc1Cl (stereo not given) |  | inactive
5 | S=C([S-])NCCNC(=S)[S-].[Mn+2] |  | inactive
6 | COC(=O)c1cccc(C)c1S(=O)(=O)NC(=O)Nc1nc(OCC(F)(F)F)nc(N(C)C)n1 |  | inactive
7 | CCCOC(=O)c1ccc(C(=O)OCCC)nc1 |  | inactive
8 | CCCCCCC(C)OC(=O)COc1nc(F)c(Cl)c(N)c1Cl (stereo not given) |  | inactive
9 | S=C(S)NCCNC(=S)S.[Mn+2].[S-]C([S-])=NCCN=C([S-])[S-].[Zn+2] | 50.8 µM (active) and 53.7 µM (active) | inactive
10 | COC(=O)c1ccccc1C(=O)O |  | inactive
11 | CCOC(=O)COc1cc(-n2ncc(C(F)(F)F)c(C)c2=O)c(F)cc1Cl |  | inactive
12 | OB(O)O |  | inactive
13 | CCCCCOC(=O)COc1cc(N2C(=O)C3=C(CCCC3)C2=O)c(F)cc1Cl |  | inactive
14 | CCCCOCCOCCOCc1cc2c(cc1CCC)OCO2 |  | inactive
15 | CCCCC(CC)COC(=O)c1ccccc1C(=O)O (stereo not given) |  | inactive
16 | Cc1nn(C)c(Oc2ccccc2)c1C=NOCc1ccc(C(=O)OC(C)(C)C)cc1 | 29.9 µM (active) | 
17 | COC(=O)CSc1cc(N=c2sc(=O)n3n2CCCC3)c(F)cc1Cl |  | inactive
18 | CCN(CC)C(=O)c1cccc(C)c1 |  | inactive
19 | CCOC(=O)c1ccc(O)cc1 |  | inactive
20 | COc1nc(C)nc(NC(=O)NS(=O)(=O)c2ccccc2OCCCl)n1 |  | inactive

Row | Structure (SMILES) | AC50 | outcome
21 | CC(C)CCCCCCc1ccc(O)cc1 | 96.8 µM (active) | 
22 | O=C(O)C1(C(=O)Nc2ccc(Cl)cc2Cl)CC1 |  | inactive
23 | O=C(O)c1ccccc1 |  | inactive
24 | C[C@]12C[C@H](O)[C@H]3[C@@H](CCC4=CC(=O)CC[C@@]43C)[C@@H]1CC[C@@H]2C(=O)CO | 114 µM (active) | 
25 | N#CSCSc1nc2ccccc2s1 | 29.6 µM (active) | 
26 | CCC(C)OC(=O)N1CCCCC1CCO (stereo not given) |  | inactive
27 | CCOC(=O)C(C)Oc1ccc(Oc2cnc3cc(Cl)ccc3n2)cc1 (stereo not given) |  | inactive
28 | C#C[C@]1(O)CC[C@H]2[C@@H]3CCC4=CC(=O)CC[C@@H]4[C@H]3CC[C@@]21CC |  | inactive
29 | c1ccc(Nc2ccccc2)cc1 |  | inactive
30 | Oc1ccc(C(c2ccc(O)cc2)C(Cl)(Cl)Cl)cc1 |  | inactive
31 | COC(=O)c1ccc(CNS(C)(=O)=O)cc1S(=O)(=O)NC(=O)Nc1nc(OC)cc(OC)n1 |  | inactive
32 | COC(=O)c1c(Cl)nn(C)c1S(=O)(=O)NC(=O)Nc1nc(OC)cc(OC)n1 |  | inactive
33 | O=C(c1ccccc1)C1CCCCC1 |  | inactive
34 | C[C@]12CC[C@@H]3c4ccc(O)cc4C[C@@H](CCCCCCCCCS(=O)CCCC(F)(F)C(F)(F)F)[C@H]3[C@@H]1CC[C@@H]2O (stereo not given in full) |  | inactive
35 | CCOC(=O)[C@H](C)Oc1ccc(Oc2nc3ccc(Cl)cc3o2)cc1 |  | inactive
36 | c1ccc2[nH]c(-c3cscn3)nc2c1 |  | inactive
37 | COCCO |  | inactive
38 | CCOC(=O)NCCOc1ccc(Oc2ccccc2)cc1 |  | inactive
39 | CCCCC(CC)CN1C(=O)C2C3C=CC(C3)C2C1=O (stereo not given) |  | inactive
